Several values for one entry are separate records, joined by “and”; a condition that tells them apart may be missing. Equal entries are not always repeated. Inconclusive results are not listed. A structure can be active in one record and inactive in another. Activity calls are given as the source filed them. Calls follow the shape of the dose curve; as a rule, active = well fitted curve in the direction sought with a large enough effect in the repeat runs; inconclusive = weak or mixed curves; inactive = no such curve, though single readings can be large; an effect the other way counts as inactive or inconclusive.
Experiments:
[1] = A CellTox Green Cytotoxicity Assay to monitor cytotoxicity in HEK293 cells - 40 hour (AID 1224871); also: nearly all actives have a fitted effect of over 45% in size; also: potency is read from the fitted curve at half-maximal effect
In short: (§1)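 Tox21 screen in HEK293: membrane-impermeant cyanine dye fluoresces on binding dead-cell DNA; compound pinned 5 h post-seeding, plates held at 37 C, signal read repeatedly through 40 h.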

[2] = qHTS RealTime-Glo MT Cell Viability Assay in HEK293 cells - 16 hour (AID 1224872); also: nearly all actives have a fitted effect of over 50% in size; also: potency is read from the fitted curve at half-maximal effect
In short: (§2)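 Cells + reagent dispensed (600 cells/well, HEK293) → 5 h at 37 C/5% CO2 → 23 nL compound in DMSO pinned → 40 h at 37 C → luminescence read at 0, 8, 16, 24, 32, 40 h.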

[3] = qHTS RealTime-Glo MT Cell Viability Assay in HepG2 cells - 8 hour (AID 1224873); also: nearly all actives have a fitted effect of over 55% in size; also: potency is read from the fitted curve at half-maximal effect
In short: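 HepG2 cells mixed with RealTime-Glo MT reagents (NanoLuc plus cell-permeant prosubstrate) were seeded at 600 cells/well, incubated 5 h at 37 C/5% CO2, then pinned with compounds in DMSO; nonlytic luminescence tracked viability during 40 h treatment.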

[4] = qHTS RealTime-Glo MT Cell Viability Assay in HEK293 cells - 40 hour (AID 1224874); conditions: RealTime-Glo luminescence; max response: stronger effect = lower value; also: nearly all actives have a fitted effect of over 50% in size; also: potency is read from the fitted curve at half-maximal effect
In short: (§3)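 HEK293 + NanoLuc + prosubstrate, 600 cells/well; 5 h, 37 C/5% CO2; compound 23 nL in DMSO by pintool; 37 C; luminescence read at 0, 8, 16, 24, 32 and 40 h time points.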

[5] = A CellTox Green Cytotoxicity Assay to monitor cytotoxicity in HepG2 cells - 16 hour (AID 1224876); also: nearly all actives have a fitted effect of over 45% in size; also: potency is read from the fitted curve at half-maximal effect
In short: (§4)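 Measurements at 0, 8, 16, 24, 32 and 40 h of treatment captured CellTox Green fluorescence in HepG2 cells that had been co-plated with reagent and preincubated 5 h at 37 C/5% CO2.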

[6] = qHTS RealTime-Glo MT Cell Viability Assay in HepG2 cells - 32 hour (AID 1224877); also: nearly all actives have a fitted effect of over 55% in size; also: potency is read from the fitted curve at half-maximal effect
In short: (§5)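 Real-time, nonlytic viability: 600 HepG2 cells/well mixed with NanoLuc enzyme plus prosubstrate; 5 h settle, compound (DMSO) added by pintool; luminescence monitored over 40 h at 37 C.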

[7] = A CellTox Green Cytotoxicity Assay to monitor cytotoxicity in HepG2 cells - 24 hour (AID 1224878); also: nearly all actives have a fitted effect of over 45% in size; also: potency is read from the fitted curve at half-maximal effect
In short: as §4

[8] = A CellTox Green Cytotoxicity Assay to monitor cytotoxicity in HepG2 cells - 40 hour (AID 1224879); also: nearly all actives have a fitted effect of over 40% in size; also: potency is read from the fitted curve at half-maximal effect
In short: as §4

[9] = qHTS RealTime-Glo MT Cell Viability Assay in HEK293 cells - 0 hour (AID 1224880); also: nearly all actives have a fitted effect of over 45% in size; also: potency is read from the fitted curve at half-maximal effect
In short: as §3

[10] = A CellTox Green Cytotoxicity Assay to monitor cytotoxicity in HEK293 cells - 32 hour (AID 1224881); also: nearly all actives have a fitted effect of over 40% in size
In short: as §1

[11] = A CellTox Green Cytotoxicity Assay to monitor cytotoxicity in HepG2 cells - 0 hour (AID 1224882); also: nearly all actives have a fitted effect of over 35% in size
In short: as §4

[12] = A CellTox Green Cytotoxicity Assay to monitor cytotoxicity in HepG2 cells - 32 hour (AID 1224883); also: nearly all actives have a fitted effect of over 50% in size; also: potency is read from the fitted curve at half-maximal effect
In short: as §4

[13] = A CellTox Green Cytotoxicity Assay to monitor cytotoxicity in HEK293 cells - 8 hour (AID 1224884); also: nearly all actives have a fitted effect of over 35% in size
In short: as §1

[14] = qHTS RealTime-Glo MT Cell Viability Assay in HepG2 cells - 16 hour (AID 1224885); also: nearly all actives have a fitted effect of over 50% in size; also: potency is read from the fitted curve at half-maximal effect
In short: as §5

[15] = qHTS RealTime-Glo MT Cell Viability Assay in HEK293 cells - 24 hour (AID 1224886); also: nearly all actives have a fitted effect of over 50% in size; also: potency is read from the fitted curve at half-maximal effect
In short: as §2

[16] = qHTS RealTime-Glo MT Cell Viability Assay in HEK293 cells - 8 hour (AID 1224887); also: nearly all actives have a fitted effect of over 50% in size; also: potency is read from the fitted curve at half-maximal effect
In short: as §3

[17] = A CellTox Green Cytotoxicity Assay to monitor cytotoxicity in HEK293 cells - 16 hour (AID 1224888); also: nearly all actives have a fitted effect of over 35% in size
In short: as §1

[18] = qHTS RealTime-Glo MT Cell Viability Assay in HepG2 cells - 0 hour (AID 1224889); also: nearly all actives have a fitted effect of over 50% in size; also: potency is read from the fitted curve at half-maximal effect
In short: as §5

[19] = A CellTox Green Cytotoxicity Assay to monitor cytotoxicity in HepG2 cells - 8 hour (AID 1224890); also: nearly all actives have a fitted effect of over 45% in size; also: potency is read from the fitted curve at half-maximal effect
In short: as §4
% is scaled to controls: 0 for no effect and ±100 for the full control effect.

NC[C@H](O)c1ccc(O)c(O)c1
inactive: Potency [1] | Potency [2] | Potency [3] | max response [4] -0.0212% and 2.99% | Potency [5] | Potency [6] | Potency [7] | Potency [8] | Potency [9] | Potency [10] | Potency [11] | Potency [12] | Potency [13] | Potency [14] | Potency [15] | Potency [16] | Potency [17] | Potency [18] | Potency [19]

Nc1ccc2c(O)cc(S(=O)(=O)O)cc2c1
active: Potency [4] 6.17 µM
inactive: Potency [1] | Potency [2] | Potency [3] | Potency [5] | Potency [6] | Potency [7] | Potency [8] | Potency [9] | Potency [10] | Potency [11] | Potency [12] | Potency [13] | Potency [14] | Potency [16] | Potency [17] | Potency [18] | Potency [19]

OCCNCCO
inactive: Potency [1] | Potency [2] | Potency [3] | max response [4] 4.46% and 5.31% | Potency [5] | Potency [6] | Potency [7] | Potency [8] | Potency [9] | Potency [10] | Potency [11] | Potency [12] | Potency [13] | Potency [14] | Potency [15] | Potency [16] | Potency [17] | Potency [18] | Potency [19]

CC(C)[N+](C)(CCOC(=O)C1c2ccccc2Oc2ccccc21)C(C)C
inactive: Potency [1] | Potency [2] | Potency [3] | max response [4] -23.6% and -15.1% | Potency [5] | Potency [6] | Potency [7] | Potency [8] | Potency [9] | Potency [11] | Potency [12] | Potency [13] | Potency [14] | Potency [15] | Potency [16] | Potency [17] | Potency [18] | Potency [19]

CC1(C)NC(=O)N(c2ccc([N+](=O)[O-])c(C(F)(F)F)c2)C1=O
24.5 µM (active) and inactive: Potency [15]
active: Potency [4] 24.5 µM
inactive: Potency [1] | Potency [3] | Potency [5] | Potency [6] | Potency [7] | Potency [8] | Potency [9] | Potency [10] | Potency [11] | Potency [12] | Potency [13] | Potency [14] | Potency [17] | Potency [18] | Potency [19]

C/C=C/C(=O)N(CC)c1ccccc1C
inactive: Potency [1] | Potency [2] | Potency [3] | max response [4] 1.07% and 4.13% | Potency [5] | Potency [6] | Potency [7] | Potency [8] | Potency [9] | Potency [10] | Potency [11] | Potency [12] | Potency [13] | Potency [14] | Potency [15] | Potency [16] | Potency [17] | Potency [18] | Potency [19]

CC(C)[C@@H]1CC[C@@H](C)CC1=O
inactive: Potency [1] | Potency [2] | Potency [3] | max response [4] -0.963% and 5.54% | Potency [5] | Potency [6] | Potency [7] | Potency [8] | Potency [9] | Potency [11] | Potency [12] | Potency [13] | Potency [14] | Potency [15] | Potency [16] | Potency [17] | Potency [18] | Potency [19]

O=C(CCCN1CCC(O)(c2ccc(Cl)cc2)CC1)c1ccc(F)cc1
inactive: Potency [9] | Potency [11] | Potency [13] | Potency [18]
active: Potency [2] 13.8 µM and 5.35 µM | Potency [4] 21.9 µM and 8.49 µM | Potency [7] 24.5 µM | Potency [8] 24.5 µM and 26.8 µM | Potency [12] 21.9 µM | Potency [15] 13.8 µM and 8.49 µM | Potency [16] 13.8 µM and 9.52 µM
49 µM (active) and inactive: Potency [1] | Potency [3] | Potency [6] | Potency [14] | Potency [19]
43.6 µM (active) and inactive: Potency [5]

CC(=O)O[C@]1(C(C)=O)CC[C@H]2[C@@H]3C=C(C)C4=CC(=O)CC[C@]4(C)[C@H]3CC[C@@]21C
inactive: Potency [1] | Potency [3] | Potency [5] | Potency [6] | Potency [7] | Potency [8] | Potency [10] | Potency [11] | Potency [12] | Potency [13] | Potency [14] | Potency [16] | Potency [17] | Potency [19]
active: Potency [4] 19.5 µM and 10.7 µM | Potency [9] 5.49 µM and 2.68 µM | Potency [15] 19.5 µM | Potency [18] 347 nM and 952 nM

OC[C@@H](O)[C@@H](O[C@@H]1O[C@H](CO)[C@H](O)[C@H](O)[C@H]1O)[C@H](O)[C@@H](O)CO
inactive: Potency [1] | Potency [2] | Potency [3] | max response [4] 5.89% and 2.02% | Potency [5] | Potency [6] | Potency [7] | Potency [8] | Potency [9] | Potency [10] | Potency [11] | Potency [12] | Potency [13] | Potency [14] | Potency [15] | Potency [16] | Potency [17] | Potency [18] | Potency [19]

Cc1ccc(C)c(O)c1
inactive: Potency [1] | Potency [2] | Potency [3] | max response [4] 1.95% and 4.96% | Potency [5] | Potency [6] | Potency [7] | Potency [8] | Potency [9] | Potency [11] | Potency [12] | Potency [13] | Potency [14] | Potency [15] | Potency [16] | Potency [17] | Potency [18] | Potency [19]

Reference: PubChem BioAssay (Tox21)
